In PubChem BioAssay AID1159580 (chemical genetic matrix, 2015):
In all, about 5,500 compounds went through this assay and about 2,000 (36%) were called active. About 18% were inconclusive and are not listed. Rule as the data show it: active = normalized growth mostly below about 0.91 (no sharp cut-off); inconclusive = no clear call, values can overlap the other calls; inactive = mostly above about 0.92. Some of the results follow.

Assay: chemical genetic growth profiling, strain panel (AID 1159580);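 also: tested at 20 µM; growth read once vehicle control cultures reached saturation at 30 °C; 1 = growth at the plate median or of vehicle wells; lower values mean less growth of the strain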
Details: S. cerevisiae deletion strains, growth OD
[1] = locus YDL101C, strain DUN1, hits give low values
[2] = locus YHR030C, strain SLT2, hits give low values
[3] = locus YDR150W, strain NUM1, hits give low values
[4] = locus YGR078C, strain PAC10, hits give low values
[5] = locus YNL153C, strain GIM3, hits give low values
[6] = locus YNL322C, strain KRE1, hits give low values
[7] = locus YPL055C, strain LGE1, hits give low values
[8] = locus YPL241C, strain CIN2, hits give low values

Measured: normalized growth

CCc1cc2c(cc1-c1csc(C/C(N)=N\O)n1)C(C)(C)CCC2(C)C
inactive: locus YAR019C, strain CDC15, hits give low values 0.985 | locus YBL105C, strain PKC1, hits give low values 0.974 | locus YBR135W, strain CKS1, hits give low values 0.969 | locus YBR136W, strain MEC1, hits give low values 0.981 | locus YBR160W, strain CDC28, hits give low values 0.986 | locus YDL017W, strain CDC7, hits give low values 0.978 | locus YDL028C, strain MPS1, hits give low values 0.985 | [1] 0.979 | locus YDL108W, strain KIN28, hits give low values 0.968 | locus YDL132W, strain cdc53, hits give low values 0.965 | locus YDL214C, strain PRR2, hits give low values 0.757 | locus YDR052C, strain DBF4, hits give low values 0.974 | locus YDR054C, strain cdc34, hits give low values 0.97 | locus YDR226W, strain ADK1, hits give low values 0.976 | locus YDR477W, strain SNF1, hits give low values 0.75 | locus YFL009W, strain cdc4, hits give low values 0.967 | locus YFL029C, strain CAK1, hits give low values 0.974 | locus YFR003C, strain YPI1, hits give low values 0.974 | locus YFR019W, strain FAB1, hits give low values 0.819 | locus YFR028C, strain CDC14, hits give low values 0.973 | locus YGR040W, strain KSS1, hits give low values 0.749 | locus YGR092W, strain DBF2, hits give low values 0.722 | locus YHR079C, strain IRE1, hits give low values 0.525 | locus YHR082C, strain KSP1, hits give low values 0.647 | locus YHR205W, strain SCH9, hits give low values 0.77 | locus YIL147C, strain SLN1, hits give low values 0.981 | locus YJL095W, strain BCK1, hits give low values 0.532 | locus YJL128C, strain PBS2, hits give low values 0.962 | locus YJL157C, strain FAR1, hits give low values 0.779 | locus YJR016C, strain ILV3, hits give low values 0.965 | locus YJR066W, strain TOR1, hits give low values 0.666 | locus YKL067W, strain YNK1, hits give low values 0.755 | locus YKL193C, strain SDS22, hits give low values 0.973 | locus YKL203C, strain TOR2, hits give low values 0.764 | locus YLR133W, strain CKI1, hits give low values 0.813 | locus YLR403W, strain SFP1, hits give low values 0.784 | locus YMR001C, strain CDC5, hits give low values 0.969 | locus YMR205C, strain PFK2 (second series), hits give low values 0.78 | locus YMR277W, strain FCP1, hits give low values 0.963 | locus YNL006W, strain LST8, hits give low values 0.977 | locus YNL020C, strain ARK1, hits give low values 0.788 | locus YNL161W, strain CBK1, hits give low values 0.977 | locus YNL207W, strain RIO2, hits give low values 0.964 | locus YNL222W, strain SSU72, hits give low values 0.972 | locus YNL307C, strain MCK1 (second series), hits give low values 0.797 | locus YOL078W, strain AVO1, hits give low values 0.969 | locus YOL136C, strain PFK27, hits give low values 0.738 | locus YOR061W, strain CKA2, hits give low values 0.788 | locus YOR119C, strain RIO1, hits give low values 0.78 | locus YOR329C, strain SCD5, hits give low values 0.981 | locus YPL204W, strain HRR25, hits give low values 0.759 | locus YPL209C, strain IPL1, hits give low values 0.976 | locus YPR025C, strain CCL1, hits give low values 0.978 | locus YPR106W, strain ISR1, hits give low values 0.976 | locus YPR111W, strain DBF20, hits give low values 0.966 | strain NNK1, hits give low values 0.947 | strain TSCII, hits give low values 0.975
active: locus YER123W, strain YCK3, hits give low values 0.568 | locus YER133W, strain GLC7, hits give low values 0.712 | locus YGR052W, strain FMP48, hits give low values 0.567 | [2] 0.499 | locus YJR066W, strain TOR1 (second series), hits give low values 0.601 | locus YKL048C, strain ELM1, hits give low values 0.721 | locus YKL101W, strain HSL1, hits give low values 0.701 | locus YLR113W, strain HOG1, hits give low values 0.369 | locus YML070W, strain DAK1, hits give low values 0.618 | locus YNL183C, strain NPR1, hits give low values 0.553 | locus YOR231W, strain MKK1, hits give low values 0.525 | locus YPL031C, strain PHO85, hits give low values 0.639 | locus YPL153C, strain RAD53, hits give low values 0.552 | locus YPL256C, strain CLN2, hits give low values 0.546

c1ccc2c(N3CCNCC3)cccc2c1
inactive: locus YAL040C, strain CLN3, hits give low values 1.03 | locus YCL061C, strain MRC1 (second series), hits give low values 1 | [3] 0.994 | locus YDR363W, strain ESC2, hits give low values 0.999 | locus YER002W, strain NOP16, hits give low values 1.01 | [4] 0.993 | locus YGR229C, strain SMI1, hits give low values 1.02 | locus YMR307W, strain GAS1, hits give low values 0.99 | [5] 0.991 | locus YNL175C, strain NOP13, hits give low values 1.01 | locus YNL197C, strain WHI3, hits give low values 0.997 | locus YNL224C, strain SQS1, hits give low values 1.01 | [6] 1.01 | locus YOR083W, strain WHI5 (second series), hits give low values 1 | [7] 1.02 | [8] 1

COc1ccccc1N1CCN(Cc2ccc(F)cc2)CC1
inactive: locus YAL013W, strain DEP1, hits give low values 1.02 | locus YBR229C, strain ROT2, hits give low values 0.993 | locus YCL061C, strain MRC1, hits give low values 1 | [1] 0.992 | [3] 1.02 | locus YEL061C, strain CIN8, hits give low values 1.01 | [4] 1.01 | [2] 1.06 | locus YHR087W, strain rtc3, hits give low values 1.01 | locus YJL187C, strain SWE1, hits give low values 1.02 | locus YJR043C, strain POL32, hits give low values 1.01 | locus YJR075W, strain HOC1, hits give low values 0.983 | locus YKL190W, strain CNB1, hits give low values 1.02 | locus YLR039C, strain RIC1, hits give low values 0.987 | locus YLR058C, strain SHM2 (second series), hits give low values 1.02 | locus YLR085C, strain ARP6, hits give low values 1.04 | locus YLR262C, strain YPT6, hits give low values 1.01 | locus YML094W, strain GIM5, hits give low values 1 | locus YMR219W, strain ESC1, hits give low values 1.01 | locus YMR263W, strain SAP30, hits give low values 1.01 | locus YNL128W, strain TEP1, hits give low values 1.02 | [5] 0.997 | locus YNL298W, strain CLA4 (second series), hits give low values 1.05 | [6] 1 | locus YNR030W, strain Alg12, hits give low values 1.04 | [7] 1 | [8] 0.998 | locus YPR135W, strain CTF4, hits give low values 1
